Among the data in the supplement of paper PMC8877412 are cell viability values, retold here.

Molecules are shown by their SMILES. Structures can show the parent of a compound that is named as a salt. ± gives the uncertainty stated by the source.

The experiment relates to NCC-PMP1-C1. The experiment in a line: cell viability relative to DMSO control; higher = less growth inhibition. The following applies: 10 µM; 72 h. Here is the method: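 NCC-PMP1-C1 pseudomyxoma peritonei cells were seeded in 384-well plates coated with Matrigel and MEF (1e4 cells). Viability was read after 72 h by CCK-8 and expressed as % of the DMSO control, mean ± SD of duplicates.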
Consider `FC(F)(F)c1ccc(/C=C/c2nc(COc3ccc(CCCCn4ccnn4)cc3)co2)cc1` [Mubritinib (TAK 165)], for which the cell viability worked out at 171 ± 3.5%.
With `C/C=C1\NC(=O)[C@H]2CSSCC/C=C/[C@H](CC(=O)N[C@H](C(C)C)C(=O)N2)OC(=O)[C@H](C(C)C)NC1=O` [Romidepsin (FK228, Depsipeptide)] the figure was 22.2 ± 22%; with `CNC(=O)c1ccc(N2C(=S)N(c3ccc(C#N)c(C(F)(F)F)c3)C(=O)C2(C)C)cc1F` [Enzalutamide (MDV3100)], 99.7 ± 15%; with `C=CC(=O)N1CCC(Oc2cc3c(Nc4ccc(Cl)c(Cl)c4F)ncnc3cc2OC)CC1` [Poziotinib (HM781-36B)], 76.9 ± 8.5%.
With `CS(=O)(=O)CCNCc1ccc(-c2ccc3ncnc(Nc4ccc(OCc5cccc(F)c5)c(Cl)c4)c3c2)o1` [Lapatinib] the figure was 50.4 ± 2.3%.
For the compound `Cc1[nH]c(/C=C2\C(=O)Nc3ccccc32)c(C)c1CCC(=O)O` [Orantinib (TSU-68, SU6668)], the cell viability worked out at 115 ± 2.1%.
For `Nc1nc(Cl)nc2c1ncn2[C@H]1C[C@H](O)[C@@H](CO)O1` [Cladribine], the cell viability came out at 97.8 ± 1.1%.
With `COc1cc(N2CCC(N3CCN(C)CC3)CC2)ccc1Nc1ncc(Cl)c(Nc2ccccc2S(=O)(=O)C(C)C)n1` the figure was 38.3 ± 2.1%; with `CN1CCN(CCOc2cc(OC3CCOCC3)c3c(Nc4c(Cl)ccc5c4OCO5)ncnc3c2)CC1` [Saracatinib (AZD0530)], 49.7 ± 2%.
On to `CC[C@]1(O)C[C@@H]2CN(CCc3c([nH]c4ccccc34)[C@@](C(=O)OC)(c3cc4c(cc3OC)N(C)[C@H]3[C@@](O)(C(=O)OC)[C@H](OC(C)=O)[C@]5(CC)C=CCN6CC[C@]43[C@@H]65)C2)C1` [Vinblastine sulfate], for which the cell viability came to 43.6 ± 2.9%.
As for `O=C(CCBr)N1CCN(C(=O)CCBr)CC1` [Pipobroman-D8], the cell viability turned out to be 84 ± 7.7%.
With `CCN1CCN(Cc2ccc(Nc3ncc(F)c(-c4cc(F)c5nc(C)n(C(C)C)c5c4)n3)nc2)CC1` [Abemaciclib mesylate], the cell viability came to 77.7 ± 1.2%.
With `Nc1nc2[nH]cc(CCc3ccc(C(=O)N[C@@H](CCC(=O)O)C(=O)O)cc3)c2c(=O)[nH]1` [Pemetrexed Disodium Hydrate] the figure was 101 ± 18%.
With `CO[C@H]1O[C@@H]2O[C@@]3(C)CC[C@H]4[C@H](C)CC[C@@H]([C@H]1C)[C@@]24OO3` [Artemether] the figure was 105 ± 6.2%.
As to `CC(=O)O[C@]1(C(C)=O)CC[C@H]2[C@@H]3C=C(C)C4=CC(=O)CC[C@]4(C)[C@H]3CC[C@@]21C` [Megestrol Acetate], the cell viability was determined as 91.4 ± 16%.
With `COc1cc(Nc2c(C#N)cnc3cc(OCCCN4CCN(C)CC4)c(OC)cc23)c(Cl)cc1Cl` [Bosutinib (SKI-606)] the figure was 52.4 ± 0.73%.
For the compound `Cn1nnc2c(C(N)=O)ncn2c1=O` [Temozolomide], the cell viability stood at 118 ± 5.8%.
Take `CN1CCN(c2ccc(C(=O)Nc3n[nH]c4ccc(Cc5cc(F)cc(F)c5)cc34)c(NC3CCOCC3)c2)CC1` [Entrectinib (RXDX-101)]: the cell viability is -0.545 ± 0.059%.
With `Nc1cccc2c1CN(C1CCC(=O)NC1=O)C2=O` (stereo unspecified) [Lenalidomide] the figure was 106 ± 3.2%.
Turning to `O=C1NC(=O)[C@@H](c2cn3c4c(cccc24)CCC3)[C@@H]1c1c[nH]c2ccccc12` [Tivantinib (ARQ 197)], the cell viability was found to be 79.8 ± 7.7%.
Consider `COc1cc2/c(=N/c3ccc(Br)cc3F)nc[nH]c2cc1OCC1CCN(C)CC1` [Vandetanib (ZD6474)], for which the cell viability is 54.7 ± 4.9%.
With `O=C(O)C(=O)O.[NH-][C@@H]1CCCC[C@H]1[NH-].[Pt+2]` [Oxaliplatin] the figure was 103 ± 15%.
With `CCN(CC)CCNC(=O)c1c(C)[nH]c(/C=C2\C(=O)Nc3ccc(F)cc32)c1C` [Sunitinib Malate] the figure was 50.6 ± 16%; with `COC(=O)C1=C(C#N)NC(C)=C(C(=O)OC(C)C)C1c1cccc([N+](=O)[O-])c1` (stereo unspecified) [Nilvadipine], 82.8 ± 3.3%.
With `CN(C)/N=N/c1[nH]cnc1C(N)=O` [Dacarbazine], the cell viability was 111.7 ± 1.1%.
As to `Nc1ccn([C@@H]2O[C@H](CO)[C@@H](O)[C@@H]2O)c(=O)n1` [Cytosine β-D-arabinofuranoside hydrochloride], the cell viability was determined as 74.2 ± 10%.
As to `CO[C@H](C(=O)[C@@H](O)[C@@H](C)O)[C@@H]1Cc2cc3cc(O[C@H]4C[C@@H](O[C@H]5C[C@@H](O)[C@H](O)[C@@H](C)O5)[C@H](O)[C@@H](C)O4)c(C)c(O)c3c(O)c2C(=O)[C@H]1O[C@H]1C[C@@H](O[C@H]2C[C@@H](O[C@H]3C[C@](C)(O)[C@H](O)[C@@H](C)O3)[C@H](O)[C@@H](C)O2)[C@H](O)[C@@H](C)O1` [Mithramycin A], the cell viability was 7.11 ± 5.3%.
Regarding `CC(C)(OCc1nn(Cc2ccccc2)c2ccccc12)C(=O)O` [Bindarit], the cell viability worked out at 104 ± 7.1%.
Turning to `CCN1CCN(Cc2ccc(Nc3ncc(F)c(-c4cc(F)c5nc(C)n(C(C)C)c5c4)n3)nc2)CC1` [Abemaciclib], the cell viability turned out to be 65.2 ± 4.2%.
With `Nc1nc(Cl)nc2c1ncn2[C@@H]1O[C@H](CO)[C@@H](O)[C@@H]1F` [Clofarabine] the figure was 112 ± 5.7%.
Take `COc1ccc(C2=N[C@@H](c3ccc(Cl)cc3)[C@@H](c3ccc(Cl)cc3)N2C(=O)N2CCNC(=O)C2)c(OC(C)C)c1` [Nutlin-3]: the cell viability came to 74.1 ± 4.9%.
Regarding `O=P(O)(O)C(O)(Cn1ccnc1)P(=O)(O)O` [Zoledronic Acid], the cell viability came out at 109 ± 6%.
On to `O=c1[nH]c(=O)n(C2CCCO2)cc1F` (stereo unspecified), for which the cell viability was 108 ± 3.1%.
With `COc1nc(N)nc2c1ncn2[C@@H]1O[C@H](CO)[C@@H](O)[C@@H]1O` [Nelarabine] the figure was 127 ± 21%.
With `CC1(COc2ccc3c(c2)ncn3-c2ccc3cccc(N4CCC(N)CC4)c3n2)COC1` the figure was 70 ± 8.6%.
With `COc1cc(Nc2ncc(F)c(Nc3ccc4c(n3)N(COP(=O)(O)O)C(=O)C(C)(C)O4)n2)cc(OC)c1OC` [Fostamatinib (R788)] the figure was 4.92 ± 3.4%.

For orientation: cell viability means a read-out of living cells in per cent, often relative to untreated cells.
